Measurements published in PubChem BioAssay AID652031 (The Scripps Research Institute Molecular Screening Center, 2013).
Out of some 16,000 compounds screened, about 70 (0.4%) were called active. The sample as a whole holds a higher share of actives than the screen did. Unmarked numbers belong to inactive results. No stated cut-off is given here; in the data, active means inhibition above about 50%; inactive means the rest.

target: Kappa-type opioid receptor (Homo sapiens) (UniProt P41145); test: antagonists of human kappa opioid receptor OPRK1, Maybridge library (AID 652031); conditions: OPRK1 cells, antagonist mode, fluorescence readout; at 9 µM; hits give high values
Sequence (P41145 whole entry, looked up): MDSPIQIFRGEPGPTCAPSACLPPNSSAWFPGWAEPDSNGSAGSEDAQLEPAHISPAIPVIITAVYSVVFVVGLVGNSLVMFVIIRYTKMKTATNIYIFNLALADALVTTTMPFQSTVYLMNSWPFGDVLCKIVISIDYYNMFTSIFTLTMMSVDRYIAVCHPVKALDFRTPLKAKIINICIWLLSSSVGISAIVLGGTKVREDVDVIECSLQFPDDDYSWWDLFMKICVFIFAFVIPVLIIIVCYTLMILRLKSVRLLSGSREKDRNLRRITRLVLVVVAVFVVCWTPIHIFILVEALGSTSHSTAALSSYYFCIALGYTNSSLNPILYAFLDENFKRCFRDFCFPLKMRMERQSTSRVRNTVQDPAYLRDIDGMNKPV

First: COc1ccccc1N1CCN(C/C(N)=N/O)CC1
Second: COc1ccc(COCC(O)CN2CCN(c3ccc(C(F)(F)F)cn3)CC2)cc1 (stereo unspecified)
The inhibition of the first is higher: -2.8% for the first, -10.5% for the second.

Going from `N/C(=N\OC(=O)c1cccc(Cl)c1)c1ccc2nonc2c1` to `Cc1cc(/C(N)=N/OC(=O)c2cccs2)c(-c2ccccc2)o1`, the inhibition falls from 3% to -13%.

First: COC(=O)C1=C(NNc2ccccc2)CSC1
Second: Cc1nn(-c2ccccc2)nc1C(=O)Nc1nnc(C2CC2)s1
The inhibition of the first is higher: 8.6% for the first, 8.4% for the second.

Compared with `FC(F)(F)c1ccc(-n2cn[nH]c2=S)cc1`, `FC(F)(F)c1ccc(/C=N/Nc2nccc(C(F)(F)F)n2)cc1` is higher in inhibition: -0.4% for the first, 6.7% for the second.

Compared with `COc1ccc(Cc2nc(C(C)(C)C)cs2)cc1`, `CCOC(=O)/C(C#N)=C/c1ccc(-c2nccs2)cc1C(C)(C)C` is lower in inhibition: 10.7% for the first, -2.8% for the second.

Compared with `CCOC(=O)CNC(=O)c1ccc(-c2cccc([N+](=O)[O-])c2)o1`, `CCOC(=O)COc1cccc2c(C)cc(=O)oc12` is lower in inhibition: 9.9% for the first, -1.5% for the second.

Going from `CSc1nc(-n2nc(C)cc2C)nc(-c2ccco2)c1C#N` to `CSc1nc(N/C=C(\C#N)C(=O)c2cccs2)n2nc(C)cc2n1`, the inhibition rises from -17.5% to 9.3%.

Going from `CC(N)=NCCc1ccncc1` to `CC(=O)Nc1ccc(/C(N)=N/O)cc1`, the inhibition rises from -6% to 9.1%.

Compared with `N#Cc1cn(-c2cccc(C(F)(F)F)c2)c(=O)n(Cc2ccc(Cl)cc2)c1=O`, `N#Cc1ccc(Oc2ccc(Cl)cc2)c([N+](=O)[O-])c1` is higher in inhibition: -10.4% for the first, 5.4% for the second.

First: CC(C)S(=O)(=O)c1cscc1N/C=C(/C#N)C(=O)C1CC1
Second: CCO/N=C\c1nn(S(C)(=O)=O)cc1Br
The inhibition of the first is higher: 14.8% for the first, -12.1% for the second.

Compared with `O=C(CSc1nnc(-c2ccncc2)n1Cc1ccccc1)Nc1nnc(-c2ccco2)s1`, `O=C(CSc1ccc(Cl)cc1)NCCSCc1ccco1` is higher in inhibition: 2.3% for the first, 15.7% for the second.

Compared with `COC(C)(OC)c1ccc(C#N)c(=S)[nH]1`, `Cc1ccc(Oc2c(C)[nH]c(=S)[nH]c2=O)cc1` is higher in inhibition: -2.3% for the first, -1.2% for the second.

Going from `FC(F)(F)c1cnc(NN=C2CCSCC2)c(Cl)c1` to `CSc1nnc(-c2ccc(C(F)(F)F)cn2)o1`, the inhibition rises from -7.6% to -0.1%.

First: CN(C)C(=S)Nc1ccc(Br)cc1Cl
Second: O=C(Nc1ccc(I)cc1Cl)C(=S)NCc1cccs1
The inhibition of the first is higher: 12.1% for the first, -3.3% for the second.

Going from `N#CCCSc1sc(=S)sc1SCCC#N` to `CSc1sc(C(=O)Nc2cccc(Cl)c2)c(-c2cccs2)c1C#N`, the inhibition rises from -2.5% to 5.9%.

Compared with `N/C(=N\OC(=O)CCn1cccc(C(F)(F)F)c1=O)c1ccc(OC(F)(F)F)cc1`, `CCOC(=O)N1CCN(CC(O)COc2ccc(OC(F)(F)F)cc2)CC1` (stereo unspecified) is higher in inhibition: 3.1% for the first, 3.6% for the second.

Going from `Cc1cc(-c2noc(-c3cccs3)n2)no1` to `Cc1cc(NC(=O)c2cc(-c3ccccc3)c(C(F)(F)F)s2)no1`, the inhibition rises from -20.2% to -1.6%.

Compared with `C/C(=N\NC(=S)Nc1cccc(F)c1)c1ccco1`, `N/C(=N/OC(=O)NC(=O)c1c(Cl)cccc1Cl)c1ccc(F)cc1F` is lower in inhibition: 14.4% for the first, -5.4% for the second.

Compared with `Cn1cccc1CNC(=O)c1cc(F)cc2c1OCOC2`, `O=C(c1ccc(F)cc1)C1CCN(Cc2cn[nH]c2-c2ccccc2)CC1` is lower in inhibition: 11.7% for the first, -2.9% for the second.

Compared with `COc1c(/C(N)=N/O)cc(C)c2c1CCC2`, `COC(=O)c1cc(C(N)=O)c(SC)s1` is higher in inhibition: -7.6% for the first, 8.2% for the second.

Going from `COC(=O)c1ccccc1N(C)C(=O)c1cc(OC)c(OC)c(OC)c1` to `COc1ccc(OC(=O)/C=C/c2sc3ccccc3c2C)cc1`, the inhibition rises from 2.6% to 8.8%.

First: Cc1ccc(S(=O)(=O)NNC(=O)CCc2nc(-c3ccc(Cl)cc3)no2)cc1
Second: CCc1cnc(NS(=O)(=O)c2cc(Cl)sc2Cl)nc1-c1c(F)cccc1F
The inhibition of the first is lower: -5.8% for the first, 1.8% for the second.

Going from `O=C1CCC(=O)N(c2ccccc2)N1` to `Cc1nc2sc(-c3ccccc3)cc2c(=O)o1`, the inhibition falls from 14.7% to -0.4%.

Compared with `O=C1NC(=O)c2cc([N+](=O)[O-])c(Sc3c(Cl)cccc3Cl)cc21`, `CN(C)NC(=O)c1csnc1-c1c(Cl)cccc1Cl` is higher in inhibition: 4.3% for the first, 36.6% for the second.

First: N#CCc1ccc(NC(=O)c2ccccc2C(=O)Nc2ccc(CC#N)cc2)cc1
Second: N#Cc1c(-c2ccccc2)c(-c2ccccc2)n[nH]c1=O
The inhibition of the first is higher: 20.8% for the first, 20% for the second.

First: O=C(c1ccc(Oc2ccc(Cl)cc2)c([N+](=O)[O-])c1)N1CCCC1
Second: S=C(Nc1cccnc1)N1CCCN(Cc2ccc(Cl)cc2Cl)CC1
The inhibition of the first is lower: 4.1% for the first, 4.7% for the second.

First: CNC(=O)c1ccccc1I
Second: O=c1cc(-c2ccccc2)sc2ccc(Cl)cc12
The inhibition of the first is higher: -1.2% for the first, -5.7% for the second.

Going from `Cn1cnnc1SCC(=O)Nc1cc(C(F)(F)F)cc(C(F)(F)F)c1` to `O=C(Nc1ccccc1N1CCOCC1)C1CCN(c2nccc(C(F)(F)F)n2)CC1`, the inhibition rises from 0.9% to 9.4%.

First: CC(C)(C)NC(=O)N/N=C/c1[nH]ncc1Br
Second: CCOC(=O)Cc1nc(N)ncc1C(=O)OCC
The inhibition of the first is lower: 1% for the first, 17.3% for the second.

First: COC(=O)c1ccc(S(=O)(=O)N2CCN(c3ccc([N+](=O)[O-])cn3)CC2)n1C
Second: COC(=O)c1cnc(N2CCCN(C(=O)C3COc4ccccc4O3)CC2)nc1C(F)(F)F (stereo unspecified)
The inhibition of the first is higher: -6.6% for the first, -8.4% for the second.

First: CCOCCOCCN(CC)c1ccc(N=Nc2c(C#N)cc([N+](=O)[O-])cc2C#N)c(NC(C)=O)c1
Second: COc1cc(OC)nc(/N=C/c2nc(-c3ccccc3)oc2O)n1
The inhibition of the first is lower: -11.4% for the first, 5.7% for the second.

Going from `OC(CNCCNc1nccc(C(F)(F)F)n1)COc1ccc(Cl)c(Cl)c1` (stereo unspecified) to `O=c1oc(/C=C/c2ccccc2)nc2ccccc12`, the inhibition falls from -9.3% to -41.1%.

`N#C/C(=C\C=C\c1ccccc1)c1nc2ccccc2[nH]1` showed an inhibition of 13.4%.

In the case of `COc1cccc(C(=O)c2sc3nsc(SCc4ccc(F)cc4)c3c2N)c1`, the inhibition is reported as 81.9% (active).
